Shown are actives, neighbours in structure and some others; about 3.8% of the full set was active somewhere.
GLS inh = glutaminase GLS (human) inhibition; O94925; GLS enzymatic activity, qHTS titration; Potency, µM (series often up to 45.5 µM), actives largely listed as inhibitors; hit rate 0.21% among 410,000; AID 624170
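Glutamate formation by hKGA was monitored fluorometrically using coupled glutamate oxidase, HRP and Amplex Red. Substrate was added as 1 mM L-glutamine solution; incubation was 30 min at RT after an initial read.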
KAT2A inh = inhibitors of human GCN5L2 histone acetyltransferase. Potency, µM (top dose mostly 58.9 µM), usual class: inhibitors. GCN5L2 HAT assay, ThioGlo1 CoA-SH fluorescence. hit rate 0.21% among 390,000
Target sequence (Q92830 whole entry, looked up): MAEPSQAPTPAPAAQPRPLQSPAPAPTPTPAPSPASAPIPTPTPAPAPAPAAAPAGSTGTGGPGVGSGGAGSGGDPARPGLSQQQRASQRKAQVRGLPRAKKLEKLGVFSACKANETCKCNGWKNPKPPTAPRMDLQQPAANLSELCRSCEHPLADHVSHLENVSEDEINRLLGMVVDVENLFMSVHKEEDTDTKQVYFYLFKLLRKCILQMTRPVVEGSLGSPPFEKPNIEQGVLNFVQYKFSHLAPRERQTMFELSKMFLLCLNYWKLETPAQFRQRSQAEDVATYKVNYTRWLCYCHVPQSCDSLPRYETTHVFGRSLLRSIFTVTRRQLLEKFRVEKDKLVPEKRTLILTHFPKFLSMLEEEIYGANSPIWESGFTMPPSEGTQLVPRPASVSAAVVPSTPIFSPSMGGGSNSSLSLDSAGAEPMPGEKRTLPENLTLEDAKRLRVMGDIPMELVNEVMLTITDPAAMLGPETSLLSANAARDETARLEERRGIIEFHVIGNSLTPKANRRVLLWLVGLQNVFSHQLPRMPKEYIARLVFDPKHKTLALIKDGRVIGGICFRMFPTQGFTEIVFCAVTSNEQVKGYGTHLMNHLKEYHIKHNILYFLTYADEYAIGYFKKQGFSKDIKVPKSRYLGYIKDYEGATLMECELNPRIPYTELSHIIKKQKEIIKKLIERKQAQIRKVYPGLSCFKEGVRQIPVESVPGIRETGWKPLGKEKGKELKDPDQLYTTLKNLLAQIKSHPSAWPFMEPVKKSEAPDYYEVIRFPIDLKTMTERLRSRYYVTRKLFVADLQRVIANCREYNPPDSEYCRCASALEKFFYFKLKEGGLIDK
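GCN5L2 (20 nM) in 50mM HEPES pH 7.5, 0.1mM EDTA, 0.01% Tween-20 preincubated 15 min with compounds at room temperature. Reaction started with H3(1-25) 75uM, acetyl-CoA 70uM, ThioGlo1 50uM; CoA-thiol fluorescence (Ex340/Em540) read at 0 and 20 min.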
rTrxR1 inhibitor = inhibitors of rat thioredoxin reductase 1. O89049. recombinant rTrxR1, NADPH fluorescence consumption, selenite substrate. Potency, µM (highest dose often 114 µM), actives largely listed as inhibitors. hit rate 1% among 390,000; also: nearly all actives have a fitted effect of over 65% in size
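Rat TrxR1 (90 nM in the dispensed reagent) was pre-reduced with 400 uM NADPH for 5 min at room temperature, then incubated with compound for 15 min. After 400 uM selenite was added, NADPH fluorescence (Ex 340/Em 450 nm) was followed for 8 min.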
TrxR1 substrate = substrates of rat thioredoxin reductase 1. purified TrxR1 substrate turnover, NADPH consumption readout. Potency, µM (highest dose often 114 µM). hit rate 0.01% among 390,000. AID 588456; also: nearly all actives have a fitted effect of over 50% in size
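Rat TrxR1, dispensed at 90 nM, was prereduced with 400 uM NADPH (final) for 5 min at ~22 deg C, then incubated with compound 15 min before 400 uM selenite. A first-read NADPH fluorescence drop versus no-compound background flagged substrates.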
VDR inhibitor = blocks the human vitamin D receptor. hit rate 0.93% among 400,000. AID 504847. Potency, µM, most hits filed as inhibitors. VDR-SRC2-3 peptide fluorescence polarization, 2 h. P11473
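The screen uses fluorescence polarization to detect compounds that interfere with recruitment of the SRC2-3 coactivator peptide to VDR; plates are read after 2 h at room temperature.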
Sfp inh = inhibitors of Bacillus subtilis Sfp phosphopantetheinyl transferase; Q9F4F7; Biochemical Sfp PPTase activity, qHTS; Potency, µM, most hits filed as inhibitors; hit rate 3.5% among 310,000;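 also: the enzyme is Sfp with the accession as filed and its product quenches rhodamine fluorescence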
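Reaction rates are the 30-min fluorescence difference (ex 525, em 598 nm) in wells containing 15 nM Sfp, 5 uM rhodamine-CoA and 12.5 uM BHQ-2-YbbR at pH 7.6 with 10 mM MgCl2.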
Of the large screens only hits and unclear results are named; the others gave an inactive call. Calls follow the shape of the dose curve; as a rule, active = well fitted curve in the direction sought with a large enough effect; inconclusive = small, poorly fitted or top-dose-only effect, or another doubt; inactive = no such curve, though single readings can be large; an effect the other way counts as inactive or inconclusive.

CCOC(=O)c1cc(OC(=O)c2ccccc2)n(-c2ccccc2)n1	none
COc1ccc2c(c1)C(=O)[C@H](OC(=O)NCc1ccco1)[C@@H](c1ccc(OC)c(Br)c1)O2	VDR inhibitor 56µM (no result: GLS inh, KAT2A inh, rTrxR1 inhibitor, TrxR1 substrate)
CN(Cc1cc(=O)n2ccsc2n1)c1ccccc1	Sfp inh inconclusive
Cn1ccc2c(-c3ccc(C(C)(C)C)cc3)cc3c(c21)C1CCC3O1 (stereo not drawn)	none (no result: KAT2A inh, rTrxR1 inhibitor, TrxR1 substrate, VDR inhibitor, Sfp inh)
Cc1c(Cl)cccc1NC(=S)Nn1cnnc1	rTrxR1 inhibitor inconclusive, VDR inhibitor 79.4µM, Sfp inh 22.4µM
O=C(NCc1ccco1)c1ccc(S(=O)(=O)N2CCCCC2)cc1	none
COC(=O)[C@@]1(Cc2ccc(OC)cc2)[C@@H]2C(=CC(=O)[C@H]2CC(=O)C(=O)N(C)C)CN1C(=O)c1ccccc1	VDR inhibitor 79µM
CC(=O)c1ccc(N2CCN(CC(=O)N(CC(C)C)c3c(N)n(CC(C)C)c(=O)[nH]c3=O)CC2)cc1	none
NCCNCCNCCN	none
O=C(NCCCn1ccnc1)c1ccc2c(c1)OCCO2	none
CC(=O)Nc1ccc(C(=O)CSc2nnnn2C)cc1	none
O=C(O)c1cc(S(=O)(=O)Nc2cccc(Oc3ccccc3)c2)ccc1Br	GLS inh inconclusive
C=CCc1c(C)nc(-c2ccccc2)nc1N/N=C(\C)c1ccccc1	Sfp inh 44.7µM
O=c1c(C(c2nnnn2C2CCCCC2)N2CCCCC2)coc2ccc(Cl)cc12 (stereo not drawn)	rTrxR1 inhibitor 28µM
Cc1nn(-c2ccccn2)c2c1-c1nc(N)ncc1CC2	none
O=C(N/N=C/c1ccc([N+](=O)[O-])o1)c1ccc(O)cc1	rTrxR1 inhibitor 20µM
COC(=O)c1ccc(Cn2nc(C)c(Cl)c2C)o1	none
O=C(Cc1nc2ccccc2[nH]1)c1cccc([N+](=O)[O-])c1	Sfp inh 14.1µM
Cc1ccc(C(=O)CSc2nnc(COc3cc(C)cc(C)c3)o2)cc1	none
COc1ccccc1/C=C/C=N/N1CCN(Cc2ccccc2)CC1	none
Nc1ccc(S(=O)(=O)N2CCCC2C(=O)O)cc1 (stereo not drawn)	Sfp inh 79.4µM
Cc1ccccc1NC(=O)c1ccc(S(=O)(=O)N(C)C)cc1	none
Cc1ccc2nsnc2c1NC(=S)NC(=O)c1ccco1	rTrxR1 inhibitor inconclusive, Sfp inh 50µM
COc1ccc(CCC(C)Nc2cccc(F)c2)cc1 (stereo not drawn)	Sfp inh 44.7µM
COc1ccc(NC(=O)CC2C(=O)N(c3ccccc3)C(=O)N2CCc2cccs2)cc1 (stereo not drawn)	none
CC(C)c1ccc(C2NC(=O)c3c(sc4c3CCN(C)C4)N2)cc1 (stereo not drawn)	GLS inh 16µM (no result: Sfp inh)
C=CCn1c(SCC(C)=O)nc2scc(-c3ccco3)c2c1=O	KAT2A inh inconclusive, rTrxR1 inhibitor inconclusive, VDR inhibitor 79.4µM, Sfp inh 7.08µM
O=C(c1ccccc1Cl)N(C(=O)c1ccccc1Cl)c1nccc(-c2cccs2)n1	none
COC(=O)CNc1n[nH]c(=S)[nH]c1=O	Sfp inh 50µM
Cc1ccc(NC(=O)COC(=O)c2cccc(OC(F)F)c2)cc1S(=O)(=O)N1CCCCC1	none (no result: Sfp inh)
CN(Cc1ccccc1)S(=O)(=O)c1ccc(F)c(C(=O)Nc2ccccc2C(F)(F)F)c1	none (no result: Sfp inh)
COc1ccc(-c2ccc(/C=C3/C(=N)N4C=CSC4=NC3=O)o2)c([N+](=O)[O-])c1	none
CCOC(=O)C1=C(O)/C(=C/c2ccc(-c3ccccc3C(=O)O)o2)SC1=Nc1ccc(C)cc1	GLS inh inconclusive, rTrxR1 inhibitor inconclusive, VDR inhibitor 79.4µM
Cc1oc(-c2ccccc2)cc1C(=O)Nc1ccc2ccccc2c1	Sfp inh 89.1µM
COc1cc(/C=C2/SC(=O)NC2=O)ccc1Oc1ccc([N+](=O)[O-])cc1[N+](=O)[O-]	Sfp inh 50µM

Compound activity as filed in PubChem.
